Laboratory results reported in PubChem BioAssay AID1037 (National Center for Advancing Translational Sciences (NCATS), 2008).
Active and inactive are the calls of the source. Calls come from the whole dose curve.

Experiment: NSCLC 2 Cell Viability Secondary Assay for qHTS Assay for Epigenetic Modulators
Conditions: NSCLC 2 viability, MTS absorbance, 4 days
Source text: NIH Molecular Libraries Screening Centers Network [MLSCN] NIH Chemical Genomics Center [NCGC] MLSCN Grant: 1 X01 MH079860-01 Assay Provider: Elisabeth D. Martinez, University of Texas SW Medical Center NCGC Assay Overview: This secondary assay characterizes selected actives identified in the qHTS of the Locus Derepression (LDR) assay (PubChem AID 597). The LDR assay detects the derepression of a GFP reporter that is stably integrated in a region of the genome of murine c127i mammary cells that is presumably silenced. Compounds that cause derepression of the locus to express GFP are identified by enumerating GFP positive cells using a laser-scanning microplate cytometer. Selected LDR actives were assayed for killing of NSCLC 2, a patient-derived nonsmall cell lung carcinoma line. Known epigenetic drugs, like histone deacetylase inhibitors, can block cancer cell growth. NSCLC 2 cell viability was measured using Cell Titer 96 AQueous One (Promega), an assay which detects the ability of metabolically active cells to reduce a tetrazolium salt substrate (MTS), into a soluble formazan product that can be measured by colorimetry.
NCGC Assay Protocol Summary NSCLC 2 cells were plated in 96-well flat bottom tissue culture dishes (Corning) and grown overnight at 37 C and 5% CO2, then treated with compounds, incubated 4 days, and assayed for viability using the Cell Titer 96 AQueous One kit (Promega) according to the manufacturer's protocol. Absorbance at 490 nm and 650 nm (reference) was measured by a Spectra Max (Molecular Devices). Data were normalized to the untreated control (100% viability). Each cell line was tested in one or two independent assays, each containing 4 or 8 replicates. For further details, see R.L. Johnson, W. Huang, A. Jadhav, C.P. Austin, J. Inglese, E.D. Martinez, A Quantitative High-Throughput Screen Identifies Potential Epigenetic Modulators of Gene Expression, Analytical Biochemistry (2007), doi: 10.1016/j.ab.2007.12.028

| SMILES | Potency | outcome |
| --- | --- | --- |
| CC(C)C(=O)NC(c1ccco1)c1cc([N+](=O)[O-])c2cccnc2c1O (stereo not drawn) | 6000 nM (active) |  |
| O=Nc1ccc(O)c2ncccc12 | 1000 nM (active) |  |
| CC(C)C(=O)NC(c1ccco1)c1ccc2cccnc2c1O (stereo not drawn) | 800 nM (active) |  |
| O=C(CSc1cccc2cccnc12)N1CCCC1 |  | inactive |
| CN1C(=S)SC(c2ccccc2)N(C)C1c1ccccc1 (stereo not drawn) |  | inactive |
| O=C(CSc1cccc2cccnc12)NCc1ccccc1 |  | inactive |
| CC(C)C(=O)NC(c1ccc(N(C)C)cc1)c1ccc2cccnc2c1O (stereo not drawn) | 200 nM (active) |  |
| CC(/C=C/C(=O)NO)=C\[C@@H](C)C(=O)c1ccc(N(C)C)cc1 | 40 nM (active) |  |
